The record followed here is PubChem BioAssay.

Each structure is given as a SMILES string. Values without a mark were called inactive. No rule for the calls is given here.

The assay in a line: compounds altering viability of human ES cells (AID 493140).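 Also: cells exposed to compounds for four days before counting.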 To be noted: human embryonic stem cell survival screen; stronger effect = higher value.
For `CCCCC[C@H](O)/C=C/[C@H]1OC(O)C[C@H](O)[C@@H]1C/C=C\CC(=O)O` (stereo not given in full), the survival is 117.

In the case of `NC(=O)c1ccc[n+]([C@H]2O[C@@H](COP(=O)([O-])OP(=O)(O)OC[C@H]3O[C@@H](n4cnc5c(N)ncnc54)C(O)[C@H]3O)C(O)[C@H]2O)c1` (stereo not given in full), the survival was 4.5.

Take `O=C(O)c1cc(NCc2cc(O)ccc2O)ccc1O`: the survival was 90.2.

Take `Nc1ncc2[nH]cnc2n1`: the survival was 108.

Take `Cn1cnc2nc(NCCO)nc(NCc3ccccc3)c21`: the survival was 111.

As to `CC1O[C@@H](O[C@@H]2C(CO)O[C@@H](OCC3O[C@@H](OC(=O)C45CC[C@@H](C)[C@H](C)[C@H]4C4=CC[C@@H]6[C@@]7(C)C[C@@H](O)[C@H](O)[C@@](C)(CO)C7CC[C@@]6(C)[C@]4(C)CC5)C(O)[C@H](O)[C@@H]3O)C(O)[C@@H]2O)C(O)[C@@H](O)[C@H]1O` (stereo not given in full), the survival was 9.83.

On to `CN(N=O)C(=O)NC1[C@@H](O)OC(CO)[C@@H](O)[C@H]1O` (stereo not given in full), for which the survival was 8.42.

For `C[C@@]1(OC(=O)/C=C\c2ccccc2)C[C@H](O)[C@@]2(O)C=CO[C@H](OC3OC(CO)C(O)C(O)C3O)C12` (stereo not given in full), the survival is 6.83.

On to `CCCCC/C=C\C/C=C\C/C=C\C=C\C1CCCC(=O)O1` (stereo not given), for which the survival is 76.9.

Turning to `CCCCC/C=C\C[C@@H](O)/C=C/C=C\CCC(=O)O`, the survival was 67.7.

Consider `CC1(C)S[C@@H]2[C@H](NC(=O)C3(N)CCCCC3)C(=O)N2[C@H]1C(=O)O`, for which the survival is 3.83.

In the case of `CC(C)C[C@H](NC(=O)[C@H](CCC(=O)O)NC(=O)CNC(=O)c1ccc(/C=C/C(=O)O)cc1)C(N)=O`, the survival is 88.2.

On to `CCCCC/C=C\C\C=C/C=C/C=C/[C@@H](SCC(NC(=O)CCC(N)C(=O)O)C(=O)NCC(=O)O)[C@@H](O)CCCC(=O)O` (stereo not given in full), for which the survival is 90.2.

In the case of `COc1ccc2nccc(C(=O)O)c2c1`, the survival is 19.9.

On to `CCCCCCCC/C=C\C/C=C\C=C\C(O)CCCC(=O)O` (stereo not given), for which the survival is 116.

`CCCCCCCN[C@H]1CCC[C@@H]1CCCCCCC(=O)O`: the survival was 114.

Consider `Nc1ncn(C2O[C@H](CO)[C@H](O)[C@@H]2O)c(=O)n1` (stereo not given in full), for which the survival was 0.083.

As to `CCCCC/C=C\C=C\[C@@H](O)C/C=C\C/C=C\CCCC(=O)O`, the survival is 81.2.

Take `CCC(C(=O)C(C)C(O)C(C)CCc1ccc(C)c(O)c1C(=O)O)[C@H]1O[C@](CC)([C@H]2CC[C@](O)(CC)[C@H](C)O2)C[C@@H]1C` (stereo not given in full): the survival is 24.1.

On to `CCCCCC(O)/C=C/C=C\CCCCCCCC(=O)O` (stereo not given), for which the survival was 49.5.

`COC1C(O)CC(=O)OC(C)CC=CC=CC(OC2CCC(N(C)C)C(C)O2)C(C)CC(CC=O)C1OC1OC(C)C(OC2CC(C)(O)C(O)C(C)O2)C(N(C)C)C1O` (stereo not given): the survival was 3.42.

On to `O=c1[nH]c(=O)n([C@H]2C[C@@H](O)[C@@H](CO)O2)cc1C(F)(F)F`, for which the survival is 0.583.

Take `CCCCC/C=C\C\C=C/C=C/C=C/[C@@H](SCC(N)C(=O)O)[C@@H](O)CCCC(=O)O` (stereo not given in full): the survival is 107.

On to `CCCCCC[C@@H](O)C/C=C\CCCCCCCC(=O)O`, for which the survival is 85.1.

As for `CCCCCCCCCCCCC/C=C/[C@@H](O)[C@@H](N)COP(=O)(O)O`, the survival was 87.9.

`CCCCC[C@H](O)/C=C/[C@@H]1[C@@H](CC(=O)CCC(=O)O)[C@@H](O)C[C@H]1O`: the survival was 104.

`CCCCC/C=C\C/C=C\C[C@H](O)/C=C/C=C\CCCC(=O)O`: the survival is 91.5.

`CCCCC/C=C\C[C@@H](O)/C=C/C=C/C=C/[C@@H](O)CCCC(=O)O`: the survival was 77.1.

On to `N#CC(C#N)=C(N)/C(C#N)=C/c1cc(O)c(O)c(O)c1`, for which the survival was 82.2.

Turning to `CCCCC[C@H](O)/C=C/C=C\C/C=C\C=C\[C@@H](O)CCCC(=O)O`, the survival was 103.

Take `Cc1cc(=O)c2c(O)c3c(O)cc(O)c4c5c(O)cc(O)c6c(O)c7c(=O)cc(C)c8c1c2c(c34)c(c65)c78`: the survival was 52.2.

For `CCCCC/C=C\C/C=C\C/C=C\C=C\C(O)CCCC(=O)O` (stereo not given), the survival was 122.

As for `O=P(O)(O)C(O)c1ccc2ccccc2c1` (stereo not given), the survival was 93.4.

For the compound `O=C(O)CCCC/C=C\C[C@@H](O)/C=C/C=C/C=C\[C@@H](O)CCCC(=O)O`, the survival is 96.1.

Consider `CCCCC[C@H](O)/C=C/C=C/C=C/[C@H](O)C/C=C\CCCC(=O)O`, for which the survival was 107.
